# Substitutions are numbered along the chain they refer to. The full ranking holds about 24,000 sequences; the median of “enrichment r” is about 0.99, and the highest 2% start at about 3.7. The sample holds the highest values, similar sequences and a random draw of the others, so the mix is not that of the screen.
# T1: UNK ZnF1-3 (human, UniProt Q9C0B0 31-174)
# T1 sequence: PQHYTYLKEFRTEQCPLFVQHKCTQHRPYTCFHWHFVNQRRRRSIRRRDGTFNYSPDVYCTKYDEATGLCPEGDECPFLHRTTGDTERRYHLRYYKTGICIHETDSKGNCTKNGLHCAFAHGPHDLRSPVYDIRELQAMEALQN
# B1: chr5:131913501:131913502:-_ENSMUSG00000029673_ENSMUST00000160071|mus_mus|FALSE|FALSE (ssRNA)
# RNA: GGGAGUUCUACAGUCCGACGAUCGUUCCAGUGCACAGAAUCCUUGGGAUUUUUUUUUUCUUUUUAGUUGUUGUCUUAAAAAAAAAAAAAUUAAAACGAAAGAAAGAAAACAAAACACCGCACACAUCUGGUGUCCACAAAAUCCAACAGAGGAUUGAGCAUCA
# B2: 141912308_141912428_1497_3pUTR_ENSMUSG00000028273_ENSMUST00000029941|mouse|control|control (ssRNA)
# RNA: GGGAGUUCUACAGUCCGACGAUCUUGGCACCGGCCACAUUCAGGAGCAAAGAACUUCUCAUAGCAUAGCUCACAGUACAGUGCUCCCUUCUCCUCUACAAAGCCUAUGUAGGCCAUUGUGUUUUUGCAAUGAGCACAGUUAAACAACAGAGGAUUGAGCAUCA
# B3: chr11:51934471:51934472:+_ENSMUSG00000020349_ENSMUST00000020608|perfect_dup|motif|central (ssRNA)
# RNA: GGGAGUUCUACAGUCCGACGAUCGAUUGCAGCUUGGUUACCACAACGAUAACAAUAGUUUGGAGCACUGAAAAUCGUUACGGCAUUCCGGUCAUGGCACCAGUUAUAUCCCUCCAUCACUAGCUGGUGAGCUCUAGACACCAACAACAGAGGAUUGAGCAUCA
# B4: chr12:16048344:16048345:+_ENSG00000023734_ENST00000419869|hu_hu|hu_hu_hu_mus_True|38_68 (ssRNA)
# RNA: GGGAGUUCUACAGUCCGACGAUCAGAUCGUCCAUAAGUAAUAACCAAAAUCUCUCCUUCAGGAAUAUAUUCCAUACUGCUAACAGACAUAUUAAAAUUUAGAGAUUUCACUUCUGUCAUUGUGGCAUGAUCCCAGAGCCGAACCAACAGAGGAUUGAGCAUCA
# B5: chr1:115282395:115282396:-_ENSG00000009307_ENST00000339438|hu_hu|FALSE|FALSE (ssRNA)
# RNA: GGGAGUUCUACAGUCCGACGAUCAUUAUACUGUGAACAGUGGAAGAAAAGUCUAGCUUGACGUUCUGAACACUGAAUAAAUCCGUAAGAGGUUAACAGUUUUUCAAUAACCCCAGUUUCACGCAGUGCUGCUGAAGUACCAUUCAACAGAGGAUUGAGCAUCA
# B6: 35805507_35818940_561_CDS_ENSG00000108100_ENST00000265375|human|control|control (ssRNA)
# RNA: GGGAGUUCUACAGUCCGACGAUCUUCAUCAAAAAUAUCUAAGAGCAUCCUUCCAUCUGGGUCCCUGUUUUUGAUGUGAUAAUAUAUUGCAAGAGCGACACAUUUAAUUGUAUACUUGAGGUUUGGUUGACUGACUGUGCUAUCCAACAGAGGAUUGAGCAUCA
# B7: 44216504_44217224_307_CDS_ENSG00000096384_ENST00000371646|human|control|control (ssRNA)
# RNA: GGGAGUUCUACAGUCCGACGAUCCAAAGUCAGGGUACGUUCCUGAGGGUUGGGGAUGAUGUCAAUUUUCAGCUCUUUACCACUGUCCAACUUCGAAGGGUCUGUCAGGCUCUCAUAGCGAAUCUUGUCCAAGGCAUCAGAAGCCAACAGAGGAUUGAGCAUCA
# B8: 55340085_55340205_1272_CDS_ENSMUSG00000021488_ENSMUST00000099490|mouse|control|control (ssRNA)
# RNA: GGGAGUUCUACAGUCCGACGAUCUUCUUUCUGUUUCCCUCUUUUCCUAAGGACAGGUAGUUCUUCAAAUUGAUGUCUGCCUUCAAACAUGACGAUUGCUUUUCCAGCCACCCAGGCUUUUUCAGAAGGGUCUCCAAAAGCCUCCAACAGAGGAUUGAGCAUCA
# B9: chr3:120321071:120321072:+_ENSG00000065518_ENST00000184266|hu_hu|FALSE|FALSE (ssRNA)
# RNA: GGGAGUUCUACAGUCCGACGAUCUCAUUGCCAGACUUAAUAUGAGAGGUGAAAUGUUCGAUCCAAUUUUCCUUCCUGGAUAAGUUUUUCUUUCCUAUCCCUCUCAGUUUUGAUAAUAUAAUAAAUGAAGAUGAGGGGCCCAAACAACAGAGGAUUGAGCAUCA
# B10: chr2:203071746:203071747:-_ENSG00000116030_ENST00000392246|hu_hu|FALSE|FALSE (ssRNA)
# RNA: GGGAGUUCUACAGUCCGACGAUCCACCACAAGCCUGAAAAUGCAAUGUCCUGAAAAAGGUGACCUCUCUGUGCACACGUAAUUUUUAAAAAGGAGAGGGUAAUAUGAAGGGGACUGAGGCUUGAUCACCAAAAAUCAGCACAACAACAGAGGAUUGAGCAUCA
# B11: chr1:133829981:133829982:+_ENSMUSG00000026434_ENSMUST00000062264|mus_hu|FALSE|FALSE (ssRNA)
# RNA: GGGAGUUCUACAGUCCGACGAUCUAUCAGAAAUAUAGAAUACAUUUUUCAAUCUAAUGAAUUAAUUUUAAAAGGGACCCUAAACAAGAAGCCCAAUCAAAUGCACACAAGUAAUCUAGAAGACAUGAUUACCUCUAAAAUAUGCAACAGAGGAUUGAGCAUCA
# B12: chr16:49524686:49524687:-_ENSG00000102935_ENST00000562871|hu_mus|FALSE|FALSE (ssRNA)
# RNA: GGGAGUUCUACAGUCCGACGAUCAAUUAAAAGGAAAUAUUCAGACAAUAGCCAAGCAAUCACAUCACGAUGCACAAUUACCUAGAAUUGCAAUUAAAAAGUAGUUAACUGAAGGGGGGGGGGGGGAGAAAGAAAAACAAGAAACAACAGAGGAUUGAGCAUCA
# B13: chr7:151048522:151048523:+_ENSG00000013374_ENST00000566856|hu_mus|hu_hu_hu_mus_True|48_98 (ssRNA)
# RNA: GGGAGUUCUACAGUCCGACGAUCCUGUUUCUUAUUUAUGACAAUUUUGAUGUAAUUUUCUUGAAAUCCGAAAGUUUCAGCUAUUUGGGACCUCAGUUCUCUACCAGUGACAUGCAAGCGGGUCUCCAACAAGCUUUUCUUAUCCAACAGAGGAUUGAGCAUCA
# B14: chr1:133829981:133829982:+_ENSMUSG00000026434_ENSMUST00000062264|mus_hu|motif|central (ssRNA)
# RNA: B11 RNA with U80G, A81G
# B15: chr7:138235809:138235810:+_ENSG00000122779_ENST00000415680|hu_mus|FALSE|FALSE (ssRNA)
# RNA: GGGAGUUCUACAGUCCGACGAUCAGAAGCAUCACACCUUGCACGAAGAAGGUGCCGUAACCUGUAUGUAAUCAGCCGCUUGCUGUACAGCAAGGCUGUGCUGCUGCCACUGGAAACAGCCCAUUUAGAAAAAUGCAUGACGUGCAACAGAGGAUUGAGCAUCA
# B16: chr3:67279072:67279073:+_ENSMUSG00000027774_ENSMUST00000077271|mus_mus|FALSE|FALSE (ssRNA)
# RNA: GGGAGUUCUACAGUCCGACGAUCUGCCCAGAAUCCUACCUCUUGAUGAGAGGACUGUGAGUUUUGAGGCCAACAGGGGCUAUAUACACACAGCCCUUAUGUCCAAAAAAAAAAAAAGCAGUGAAGUAAAUUUAUAUAUAUUUUCAACAGAGGAUUGAGCAUCA
# B17: chr15:83907240:83907241:-_ENSMUSG00000018865_ENSMUST00000082365|mus_mus|motif|central (ssRNA)
# RNA: GGGAGUUCUACAGUCCGACGAUCGCUGUGAAAGAUACUAAUUCUUGGUGCAGUCUGGCAUCUGUGGGGCCUCUUCCACACCGGCCAGUGCCUUCAGAUGCCACCCGCAGCCUCGGGCCAGCUUCCCUGCCGAAACAUUCCUUGCAACAGAGGAUUGAGCAUCA
# B18: chr2:242276830:242276831:+_ENSG00000168385_ENST00000391971|hu_mus|FALSE|FALSE (ssRNA)
# RNA: GGGAGUUCUACAGUCCGACGAUCUAAGGGCUUCAGUCCAUGUCCAAAAGGUGAAAUGAAGUAGAAGCAACAAUGUACCCUGUUAUCAAUGAUGUGACGCCUGUUCAGUCCACUCUCAUCAUGUAGGUAGCGUUCAAACUGCUCCAACAGAGGAUUGAGCAUCA
# B19: chr17:45747064:45747065:+_ENSG00000108424_ENST00000290158|hu_hu|hu_hu_hu_mus_True|28_58 (ssRNA)
# RNA: GGGAGUUCUACAGUCCGACGAUCGCCCACAGUCCACGCUGUUGUGUCUCGAACAACUACACUGGGGUCUUUCAUUAAUUCUAUUAGGGUGGGCAUAGCCUGUAUGACUAGUGGUUUCAGUUGAUUAGGCUCUGGUCCUUCCAACAACAGAGGAUUGAGCAUCA
# B20: chr1:52246310:52246311:-_ENSMUSG00000026103_ENSMUST00000114513|mus_mus|motif|central (ssRNA)
# RNA: GGGAGUUCUACAGUCCGACGAUCGCCCAUCUUGUCAAGAGGAGGAGACCAACACAUCAUGCCCAUGACGUUGGGGACAACGGAAAGAAUACCCCCAGCAACUCCAGAUUUUGCAGGAAGACCAACAUGGAACGCAAACUGCCCCAACAGAGGAUUGAGCAUCA
# B21: chr7:7679991:7679992:-_ENSG00000106399_ENST00000396682|hu_hu|hu_hu_hu_mus_False|18_48 (ssRNA)
# RNA: GGGAGUUCUACAGUCCGACGAUCUGGGAUGAAUCUUUUCCAGCUUCCCCACGAAGCACACGGGCCGGUCGAUAUACUGUGGUAACAUGCCGGCGUUGACGCGCGCUUUGGGGAGCUCCAUCAUGUCCUCCAUGAUUCUGCCGCCAACAGAGGAUUGAGCAUCA
# B22: chr1:163117127:163117128:-_ENSG00000143248_ENST00000313961|hu_mus|hu_hu_hu_mus_False|38_78 (ssRNA)
# RNA: GGGAGUUCUACAGUCCGACGAUCUGCUACAAAGGAUGUAACUCAACUCACAGGGCAUGAUUUCAUAGCCUGACCAGAUGACUACUUGAUUAGCUCCUGAUAAAACUCAGAGCGCACAAAGCGGGGCAGAGAAUCCUUCUCCAUCAACAGAGGAUUGAGCAUCA
# Molecular target: T1, UNK ZnF1-3
# Assay: nsRBNS (natural sequence RNA bind-n-seq); RBNS binding buffer (assumed for nsRBNS): 25 mM Tris pH 7.5, 150 mM KCl, 3 mM MgCl2, 0.01% Triton X-100, 500 ug/ml BSA, 20 U/ml SUPERase-In, 4 C; UNK is unkempt and MSI1 is Musashi-1; names of the RNAs are library labels; protein concentration not given here; high values mean tight binding
row,Binder,binding signal [enrichment R]
1,B1,1.15
2,B2,0.923
3,B3,1.16
4,B4,1.04
5,B5,0.906
6,B6,2
7,B7,0.999
8,B8,0.635
9,B9,2.02
10,B10,3.8
11,B11,4.97
12,B12,1.26
13,B13,0.854
14,B14,5.06
15,B15,0.971
16,B16,4.32
17,B17,0.646
18,B18,0.794
19,B19,0.639
20,B20,1.07
21,B21,0.554
22,B22,0.974
